This is an account of results in PubChem BioAssay AID504840 (Johns Hopkins Ion Channel Center, 2011).

Screen size: about 1,500 compounds; about 890 (59%) were called active.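 Rule for the calls: active = inhibition of the choline-evoked signal at any tested dose together with a fitted dose-response curve; inactive = no inhibition at any dose or no curve.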 The set was probably picked from earlier hits. The list is a sample of the results. Entries with a potency or affinity are not part of this list.

The target in this experiment is High affinity choline transporter 1 (Homo sapiens) (UniProt Q9GZV3). As to the kind of experiment: CHT inhibitors, dose response, cell-based, 5-point CRC, membrane potential dye (AID 504840). As to conditions: HEK293-CHT, choline-induced depolarization, CHT with LV-to-AA double alanine mutation; series mostly up to 37 µM.
High affinity choline transporter 1 (Homo sapiens), sequence (Q9GZV3 whole entry, looked up): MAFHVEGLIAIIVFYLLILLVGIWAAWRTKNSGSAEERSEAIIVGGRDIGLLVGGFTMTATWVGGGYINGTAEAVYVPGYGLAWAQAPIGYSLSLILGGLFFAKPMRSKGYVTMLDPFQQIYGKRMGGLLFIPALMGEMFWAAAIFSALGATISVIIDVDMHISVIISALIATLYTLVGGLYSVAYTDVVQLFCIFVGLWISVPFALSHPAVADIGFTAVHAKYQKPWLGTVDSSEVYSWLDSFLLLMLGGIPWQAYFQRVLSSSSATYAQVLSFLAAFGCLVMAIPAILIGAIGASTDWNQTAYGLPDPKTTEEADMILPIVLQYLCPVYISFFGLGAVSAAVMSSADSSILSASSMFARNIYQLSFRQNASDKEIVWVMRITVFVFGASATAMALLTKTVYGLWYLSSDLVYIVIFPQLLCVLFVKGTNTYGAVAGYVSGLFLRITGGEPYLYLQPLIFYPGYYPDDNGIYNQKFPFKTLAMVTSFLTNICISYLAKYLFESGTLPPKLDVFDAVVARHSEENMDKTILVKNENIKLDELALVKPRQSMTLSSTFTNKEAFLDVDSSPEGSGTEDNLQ
On to `O=C(Nc1ccccc1Cl)c1ccc(S(=O)(=O)NCC2CCCO2)cc1` (configuration not stated), for which the call was inactive.

For the compound `Cc1cc(S(=O)(=O)NCc2ccncc2)c(C)cc1Br`, the compound was called inactive.

As for `COc1ccc(-n2cnnc2SCC(=O)Nc2cc(S(=O)(=O)N3CCCCC3)ccc2C)cc1`, the result was inactive.

As for `CCC1CCCCN1CCCNC(=O)c1ccc(N2CCOCC2)c(NS(=O)(=O)c2ccc(OC)cc2)c1` (configuration not stated), the call was inactive.

Regarding `Cc1ccc(Oc2ccc(S(=O)(=O)NCC(C)(C)N3CCOCC3)cc2)cc1`, the compound was called inactive.

For `Cc1ccccc1CNS(=O)(=O)c1ccc2c(c1)OCCO2`, the compound was called inactive.

For the compound `CCOC(=O)c1ccc(NS(=O)(=O)c2ccc3c(c2)NC(=O)CCS3)cc1`, the call was inactive.

For `Cc1cccc(C(=O)NNC(=S)NC(=O)c2cccs2)c1`, the compound was classed as inactive.

For the compound `Cc1ccccc1C(=O)NNC(=S)NC(=O)c1ccc(Cl)cc1Cl`, the result was inactive.

On to `Cc1ccc(C)c(NCC(=O)NNC(=S)Nc2ccccc2)c1`, for which the call was inactive.

As to `Cc1cccc(C(=O)NC(=S)NNC(=O)c2cccs2)c1`, the outcome was inactive.

As for `Cc1ccccc1C(=O)NNC(=S)NC(=O)COc1ccccc1`, the compound was called inactive.

Turning to `CC(O)c1cccc(NC(=O)CC(c2ccccc2)c2ccccc2)c1` (configuration not stated), the compound was called inactive.

With `O=C(CC(c1ccccc1)c1ccccc1)Nc1ccncc1`, the call was inactive.

With `O=C(O)CC(NC(=O)c1sc2ccccc2c1Cl)c1ccc(OC2CCCC2)cc1` (configuration not stated), the call was inactive.

As to `O=C(O)c1ccc2c(c1)N(Cc1ccc(F)cc1)C(=O)c1ccccc1S2`, the call was inactive.

Take `CC1CCCN(CCCNC(=O)c2ccc3c(c2)N(Cc2ccccc2F)C(=O)c2ccccc2S3(=O)=O)C1` (configuration not stated): the compound was called inactive.

Consider `Cc1ccc(C(=O)N/C(=C\C=C\c2ccccc2)C(=O)NCc2ccco2)cc1`, for which the call was inactive.

As to `CC(C)c1ccc(C(C)NC(=O)C2CCCC2)cc1` (configuration not stated), the compound was classed as inactive.

Take `COc1ccccc1C(=O)NC(=S)NNC(=O)c1sc2ccccc2c1Cl`: the result was inactive.

On to `O=C(NNC(=S)NC(=O)c1sc2ccccc2c1Cl)c1ccc(Cl)cc1`, for which the call was inactive.

Consider `Cc1onc(-c2ccccc2)c1C(=O)NNC(=S)NC(=O)c1ccc(Br)cc1`, for which the compound was called inactive.

As for `CCCOc1ccc(C(=O)NC(=S)NNC(=O)c2c(-c3ccccc3)noc2C)cc1`, the compound was called inactive.

In the case of `CCn1c(=O)n(CC)c2cc(S(=O)(=O)N3CCc4ccccc43)ccc21`, the outcome was inactive.

Take `O=C(NNS(=O)(=O)c1ccccc1[N+](=O)[O-])c1cc2ccccc2cc1O`: the compound was classed as inactive.

In the case of `C=CCN(CC=C)S(=O)(=O)c1ccc2nc(NC(=O)C3CCCO3)sc2c1` (configuration not stated), the outcome was inactive.

Turning to `CCOC(=O)c1sc(NC(=O)CSc2nc3c(c(=O)n2-c2ccc(C)cc2)SCC3)c(C(=O)OCC)c1C`, the result was inactive.

On to `CC(OC(=O)CCN1C(=O)c2cccc([N+](=O)[O-])c2C1=O)C(=O)Nc1cc(Cl)cc(Cl)c1` (configuration not stated), for which the result was inactive.

`CCc1c(C2(O)CCCCC2)[nH]c2cc(C(F)(F)F)ccc12`: the outcome was inactive.

`Cc1cc(NS(=O)(=O)c2ccc(NC(=O)/C=C/c3c(F)cccc3Cl)cc2)nc(C)n1`: the compound was classed as inactive.

As to `Cc1cc(C)cc(NC(=O)c2ccc(N3C(=O)C4CCCCC4C3=O)cc2)c1` (configuration not stated), the result was inactive.

Turning to `Cc1ccc(NC(=O)c2ccc(Cn3cc([N+](=O)[O-])cn3)cc2)c(C)c1`, the call was inactive.

Regarding `CN(Cc1ccccc1)CC(O)COc1ccc(CNCc2cc3ccccc3s2)cc1` (configuration not stated), the compound was classed as inactive.

For the compound `O=C(O)CC(Cc1ccc(Cl)cc1)C(=O)Nc1cc(Cl)ccc1Cl` (configuration not stated), the outcome was inactive.

Take `Cc1cc(NCCCn2ccnc2)n2ncc(-c3ccc(Cl)cc3)c2n1`: the compound was classed as inactive.

With `C=CCNC(=O)c1ccc(C2SCC(=O)N2Cc2ccccc2)cc1` (configuration not stated), the call was inactive.

`Cc1ccc(C(=O)NCC(=O)N2CCC(Cc3ccccc3)CC2)cc1`: the compound was called inactive.

In the case of `CCOC(=O)C1(CCOC)CCN(Cc2ccc(C(=O)OC)cc2)CC1`, the result was inactive.

For `CC(C)CNS(=O)(=O)c1ccc(CCC(=O)N2CCN(Cc3ccc4c(c3)OCO4)CC2)cc1`, the compound was called inactive.

Regarding `COc1ccc2c(c1)-c1c(ssc1=S)C(C)(C)N2`, the outcome was inactive.

For the compound `CC(C)OC(=O)CN1CCN(S(=O)(=O)c2cc(Cl)ccc2Cl)CC1`, the result was inactive.

`CC(=O)c1ccc(S(=O)(=O)N(C)C(C)CCc2ccco2)cc1` (configuration not stated): the compound was called inactive.

On to `Cc1ccc(C(C)NC(=S)NCc2ccc(F)cc2)cc1C` (configuration not stated), for which the compound was classed as inactive.

Turning to `COc1cccc(NC(=S)N(Cc2ccc(C(=O)O)cc2)Cc2ccc(OC)c(OC)c2)c1`, the outcome was inactive.

In the case of `CCCCNC(=O)c1onc(CSc2ccc(C(C)C)cc2)c1C(=O)O`, the call was inactive.

As for `CCN(CC)CCCN(C(=O)c1ccco1)c1nc(-c2ccc(Cl)cc2)cs1`, the call was inactive.

For the compound `O=C1c2ccccc2-c2cccnc21`, the compound was classed as inactive.

For `O=[N+]([O-])c1ccc(Nc2ccccc2O)c2nonc12`, the compound was classed as inactive.

On to `Cc1ccc2nc(Nc3ccccc3)cc(C)c2c1`, for which the outcome was inactive.

As for `CCc1ccc(N/C(=N/c2nc(C)cc(C)n2)NC(C)=O)cc1`, the call was inactive.

For the compound `CCSc1nnc2n1C(C)(C)Cc1ccccc1-2`, the outcome was inactive.

Consider `CCOc1ccc(OCc2ccc(C(=O)N3CCCC3)o2)cc1`, for which the compound was called inactive.

As for `COc1ccc(C2CC(c3ccc(Br)cc3)=NN2C(=O)CN2CCCC2)cc1` (configuration not stated), the result was inactive.

For `COc1ccc(C2SCC(=O)N2CCc2ccc(OC)c(OC)c2)cc1` (configuration not stated), the result was inactive.

For `CC(=O)N1c2ccc(S(=O)(=O)NCc3ccccc3Cl)cc2CC1C` (configuration not stated), the compound was classed as inactive.

`CCOC(=O)N1CCN(C(=O)c2ccc3nc(N4CCC(C)CC4)sc3c2)CC1`: the compound was classed as inactive.

`CCOC(=O)c1oc2nc(C(C)C)c3c(c2c1N)CCC3`: the call was inactive.

Turning to `CCCc1nc2oc(C(=O)OCC)c(N)c2c2c1COC(C)(C)C2`, the result was inactive.

For `OCCn1nc(-c2ccccc2)cc1-c1ccccc1`, the result was inactive.

Consider `Cc1ccc(CNc2ncc(-c3ccccc3)n2C)o1`, for which the call was inactive.

For the compound `Cn1c(SCC(=O)N2CCN(c3ccccc3)CC2)nnc1-c1ccccc1`, the call was inactive.

In the case of `CS(=O)(=O)Nc1ccccc1C(=O)NCCSc1ccccc1`, the result was inactive.

`COc1ccc(NC(=O)N2CCC(n3cnc4ccccc43)CC2)cc1`: the result was inactive.

With `COc1ccc(C(=O)C2CCCN(C(=O)C3=CCCC3)C2)c(C)c1` (configuration not stated), the compound was classed as inactive.

For `COc1ccc(C(=O)C2CCCN(C(=O)c3noc4c3CCCC4)C2)cc1F` (configuration not stated), the compound was called inactive.

For the compound `CCC1CCCCN1CCCNC(=O)c1ccc2c(c1)c(C)c(C)n2C` (configuration not stated), the result was inactive.

Regarding `CCN(CC)C(=O)c1ccc(COc2ccccc2Br)o1`, the compound was called inactive.

Regarding `O=C(Nc1cccnc1)c1ccc(COc2ccccc2Cl)o1`, the outcome was inactive.

Consider `Cc1ccc(S(=O)(=O)CC(O)COc2ccc(F)cc2Cl)cc1` (configuration not stated), for which the compound was classed as inactive.

`Cc1ccc(S(=O)(=O)NC(=O)COc2cc(C)ccc2C(C)C)cc1`: the compound was called inactive.

As for `CCN(CC)S(=O)(=O)c1ccc(OC)c(NC(=S)Nc2ccc(C)c(C)c2)c1`, the outcome was inactive.

Consider `Cc1ccc(S(=O)(=O)N2CCC(=O)N(CCOCc3ccc(F)cc3)CC2)cc1`, for which the compound was called inactive.

`Cc1ccc(C)c(S(=O)(=O)C(C#N)c2nc3ccccc3nc2N2CC(C)OC(C)C2)c1` (configuration not stated): the compound was classed as inactive.

With `Cc1ccc(-c2nnc(N3CCCCC3)c3ccccc23)cc1S(=O)(=O)N1CCN(C)CC1`, the compound was called inactive.

With `COc1cc(OC)cc(C(=O)NC(=S)NNC(=O)[C@H]2C[C@@H]2c2ccccc2)c1`, the compound was classed as inactive.

Regarding `CS(=O)(=O)c1ncc(Cl)c(C(=O)Nc2ccc(N3CCOCC3)cc2)n1`, the result was inactive.

In the case of `CS(=O)(=O)c1ncc(Cl)c(C(=O)Nc2ccc(OC(F)F)cc2)n1`, the outcome was inactive.

Consider `Cc1nn(CC2CC2)c(=O)n1-c1ccc(Oc2ccccc2)cc1`, for which the result was inactive.

For the compound `N#Cc1c(Cl)cccc1N1CCCC1`, the outcome was inactive.

Regarding `CC(C)NCC(O)c1ccc(O)c(O)c1` (configuration not stated), the outcome was inactive.

For `C[C@@H](NCCc1ccc(O)cc1)[C@@H](O)c1ccc(O)cc1`, the outcome was inactive.

As for `CCc1ccccc1NC(=O)C1CC(c2ccc(OC)cc2)=NO1` (configuration not stated), the result was inactive.

Turning to `N#CCCn1cc(/C=C2\NC(=S)N(c3ccccc3)C2=O)c(-c2ccc(F)cc2)n1`, the compound was called inactive.

Take `Cc1ccc(C(=O)N/C(=C\c2cccs2)c2nc3ccccc3[nH]2)cc1`: the compound was called inactive.

`CSc1ccc(C(=O)C2CCCN(C(=O)c3ccsc3)C2)cc1` (configuration not stated): the result was inactive.

Take `COc1ccc(C(=O)N2CCCC(O)C2)cc1OC1CCN(C(C)C)CC1` (configuration not stated): the result was inactive.

Consider `CC(C)(C)CC(=O)NCCc1csc(-c2ccccc2)n1`, for which the compound was called inactive.

Take `N#C/C(=N\Nc1cccc(C(F)(F)F)c1)C(=O)c1ccsc1`: the compound was classed as inactive.

Regarding `CC[N+]1(CC)CC2=Cc3c(ccc4ccccc34)C(C)C2C1` (configuration not stated), the outcome was inactive.

Turning to `CC(=O)N(C)c1ccc(NC(=O)C(Sc2ccccc2)c2ccccc2)cc1` (configuration not stated), the call was inactive.

Turning to `CC(C)(C)C(=O)/C(C#N)=C/c1ccc(O)cc1`, the outcome was inactive.

Regarding `CCCC1=NN2C(=N)/C(=C\c3ccc(SCc4ccco4)o3)C(=O)N=C2S1`, the compound was classed as inactive.

As to `Cc1ccc(S(=O)(=O)Oc2cccc(/C=N/n3cnnc3)c2)cc1`, the result was inactive.

As to `Cc1ccc(S(=O)(=O)Oc2ccccc2/C=C2/SC(=O)NC2=O)cc1`, the compound was called inactive.

With `Cc1ccc(S(=O)(=O)Oc2ccccc2/C=C2\SC(=O)NC2=O)cc1`, the outcome was inactive.

For the compound `CS(=O)(=O)C1=NN2C(=N)/C(=C\c3ccc(OC(=O)c4ccco4)cc3)C(=O)N=C2S1`, the compound was classed as inactive.

As for `CC(C)CS(=O)(=O)C1=NSC2=NC(=O)/C(=C\c3ccc(OC(=O)c4ccco4)cc3)C(=N)N21`, the compound was classed as inactive.

With `Cc1ccccc1NC(=O)c1ccc(C)c(S(=O)(=O)N2CCN(C)CC2)c1`, the compound was called inactive.

Consider `CCOc1ccc(Br)cc1S(=O)(=O)N1CCCC1`, for which the compound was called inactive.

On to `COc1ccc(/C=C/C(=O)NC2CCCCCCC2)cc1S(=O)(=O)N1CCOCC1`, for which the outcome was inactive.

Turning to `Oc1ccc(/C=N/n2c(-c3ccccc3)n[nH]c2=S)cc1Br`, the result was inactive.

With `CN(c1ccc(O)cc1)c1nc(-c2cccs2)cs1`, the outcome was inactive.

As for `COc1ccc(C(=O)NCc2ccon2)cc1OC1CCN(C(C)C)CC1`, the call was inactive.

As to `COc1cc(CNCCc2ccccc2)cc(Br)c1OCC(=O)Nc1ccccc1C`, the outcome was inactive.

On to `Cn1c(SCc2nc3ccccc3s2)nnc1-c1cccs1`, for which the compound was called inactive.

As for `CC(=O)Nc1ccc(S(=O)(=O)Nc2nc3ccccc3nc2Nc2ccc(N)cc2)cc1`, the call was inactive.

As to `COc1ccc(-c2nnc(CSc3nc4ccccc4c(=O)n3CC3CCCO3)o2)cc1OC` (configuration not stated), the call was inactive.
